High-throughput results: PubChem BioAssay, several laboratories
This is a sample that favours compounds with a hit; in the whole collection about 2.7% have one here.
SENP8 block-1: SENP8 protease inhibitors, primary screen, biochemical, luminescence | Sentrin-specific protease 8 (Homo sapiens), Q96LD8 | purified SENP8, Z-RLRGG-aminoluciferin cleavage | inhibition, % at 10 µM | 330,000 tested, 1.2% active; in the data active = inhibition above about 50%
SENP8 block-2: human SENP8 protease inhibitors, primary screen, biochemical, fluorescence, Nedd8 protein substrate, uHTS; Sentrin-specific protease 8 (Homo sapiens), Q96LD8; recombinant SENP8; inhibition, % at 20 µM; 360,000 tested, 0.64% active; in the data active = inhibition mostly above about 40%, no sharp cut-off; inactive = mostly below about 27%
HSP90 inh: HSP90 inhibitors, primary screen, cell lysate, luminescence | Rabbit reticulocyte lysate, luciferase refolding luminescence, 3 h | inhibition, % at 5.6 µM | Heat shock protein HSP 90 (rabbit reticulocyte lysate; luciferase refolding) | 290,000 tested, 0.91% active;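 active = inhibition above the screen-wide mean plus 3 SD, computed separately per campaign, cut at about 16% in these data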;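 also: inhibitors lower the luminescence because luciferase stays unfolded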
SENP6 block: SENP6 protease inhibitors, primary screen, biochemical, luminescence, uHTS | Recombinant SENP6 catalytic domain, aminoluciferin luminescence | inhibition, % at 10 µM | 330,000 tested, 1.8% active | AID 2599, 2010;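 active = inhibition above about 50% at the single tested dose, limit read from the data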
Target sequence (Q9GZR1 628-1112 limits assumed): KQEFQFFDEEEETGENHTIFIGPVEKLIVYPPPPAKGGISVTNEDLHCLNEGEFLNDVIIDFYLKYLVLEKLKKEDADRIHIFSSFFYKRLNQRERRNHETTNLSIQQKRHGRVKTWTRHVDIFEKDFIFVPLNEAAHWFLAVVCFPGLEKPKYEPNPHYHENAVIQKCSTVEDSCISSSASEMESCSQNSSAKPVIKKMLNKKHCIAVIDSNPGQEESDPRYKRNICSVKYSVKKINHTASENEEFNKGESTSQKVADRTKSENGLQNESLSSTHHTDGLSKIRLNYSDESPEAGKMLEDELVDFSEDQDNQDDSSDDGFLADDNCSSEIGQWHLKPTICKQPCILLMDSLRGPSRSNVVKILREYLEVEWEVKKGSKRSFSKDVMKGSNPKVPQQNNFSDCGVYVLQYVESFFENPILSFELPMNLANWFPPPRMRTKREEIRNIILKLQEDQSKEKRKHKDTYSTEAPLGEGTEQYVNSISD
SENP7 inh: SENP7 protease inhibitors, primary screen, biochemical, luminescence, uHTS. Sentrin-specific protease 7 (Homo sapiens), Q9BQF6. recombinant SENP7, Z-RLRGG-aminoluciferin luminescence, 40 min. inhibition, % at 5 µM. 330,000 tested, 1.5% active. AID 434973, 2010;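 active = inhibition above about 50% at the single test dose, limit read from the data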
HSP90 inh confirm: HSP90 inhibitors, confirmation, cell lysate, luminescence. AID 1846, 2009. 2,300 tested, 64% active. shares compounds with HSP90 inh. rabbit reticulocyte lysate, luciferase refolding luminescence, 3 h. inhibition, % at 5.9 µM; in the data active = inhibition above about 18%
luciferase ctr: firefly luciferase inhibitors, HSP90 counter-screen, confirmation, artefact control for HSP90 inhibitor project, biochemical, luminescence, triplicate; shares compounds with HSP90 inh; purified native firefly luciferase; inhibition, % at 5.9 µM; 2,300 tested, 48% active; AID 1847, 2009;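 active = inhibition above the mean inhibition of all tested sample wells plus 3 SD, cut at about 10% in these data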
Hits are given with their value; . = inactive; / = not tested or not shown.

SMILES	SENP8 block-1	SENP8 block-2	HSP90 inh	SENP6 block	SENP7 inh	HSP90 inh confirm	luciferase ctr
S=c1[nH]nc(-c2ccc(Cl)cc2)n1Cc1ccccc1	.	.	46	.	.	.	.
Cc1c(C(=O)O)cccc1-n1c(C)cc(/C=N/NC(=O)c2cc3ccccc3o2)c1C	.	.	21.5	.	.	.	.
O=c1c2c([nH]c3ccccc13)CCC2	.	.	20.5	.	.	.	.
Cc1ccc(CSCC(Nc2ccc(C(=O)O)cc2[N+](=O)[O-])C(=O)O)cc1 (stereo not drawn)	.	.	24.6	.	.	.	.
O=C(Nc1ccc(NC(=O)c2ccco2)nc1)c1ccco1	.	.	.	.	.	/	/
CC(=O)N/C(=N\OCc1ccc(Br)cc1)c1nonc1NC(C)=O	.	.	.	.	.	/	/
NC(=S)N/N=C/c1ccc(C23CC4CC(CC(C4)C2)C3)cc1	.	/	23.6	.	.	.	.
CCOc1cc(CN2CCN(CCc3ccccc3)C(CCO)C2)ccc1OC (stereo not drawn)	.	.	26.7	.	.	.	.
O=C(N/N=C/c1cccnc1)c1ccc(NC(=O)c2cccc(Cl)c2)cc1	.	.	.	.	.	/	/
O=C(NCC1CCCO1)c1cccc(Oc2ccc([N+](=O)[O-])cc2Cl)c1 (stereo not drawn)	.	.	.	.	.	/	/
NC(=O)c1ccc(N=Nc2c(O)c3ccccc3[nH]c2=O)cc1	.	/	.	.	.	.	.
CC(=O)c1ccc(OCCCC(=O)NC2=NCCS2)cc1	.	.	.	.	.	/	/
CCOC(=O)c1oc2ccc(S(=O)(=O)N3CCC(C)CC3)cc2c1C	.	.	21.5	.	.	.	.
COC/C=C/C1=CC2=CC(=O)C(C)(OC(=O)c3cnc4ccccc4n3)C(=O)C2=CN1CCN1CCOCC1 (stereo not drawn)	.	.	/	.	.	/	/
C=C(c1cn(C(C)=O)c2ccccc12)c1cn(C(C)=O)c2ccccc12	/	.	/	/	/	/	/
CS(=O)(=O)N1CCN(c2ncccn2)CC1	.	.	.	.	.	/	/
C=CCNc1nc(-c2ccc3c(c2)OCCO3)cs1	82.3	.	18.9	90.2	65.9	33.3	32.3
CCn1c(C)cc(/C=C2/NC(=O)N(c3ccccc3)C2=O)c1C	.	.	31	.	.	.	.
Cc1ccc(C)c(OCC(=O)N2CCOCC2)c1	.	.	.	.	.	/	/
CCNC(=S)NNC(=O)c1cc(-c2cccc(OCC)c2)nc2ccccc12	.	.	.	.	.	/	/
O=[N+]([O-])c1ccc2c(c1Nc1ccccc1Cl)=NC1(CCCCC1)N=2	.	.	.	.	.	/	/
CS(=O)(=O)N(CC(=O)O)c1ccc(Oc2ccccc2)cc1	.	.	17	.	.	.	.
O=C(O)C1C2CCC(C2)C1C(=O)Nc1ccccc1 (stereo not drawn)	.	.	/	.	.	/	/
CN1C(C(=O)NCc2cccc(Br)c2)CC2Cn3c(nc4ccccc43)C21 (stereo not drawn)	.	.	/	.	.	/	/
Cc1ccc(-c2nnc(N)o2)cc1	.	.	.	.	.	/	/
SMILES	SENP8 block-1	SENP8 block-2	HSP90 inh	SENP6 block	SENP7 inh	HSP90 inh confirm	luciferase ctr
CC1CCN(C2=NC(=O)/C(=C/c3ccccc3F)S2)CC1	.	.	23	.	.	35	14
O=C(Nc1ccc(Br)cc1F)c1ccc2nsnc2c1	.	.	.	.	.	/	/
COc1ccccc1Nc1nc(-c2sc(N)nc2C)cs1	.	.	31.0	.	.	.	.
COc1cccc(C2Nc3ccccc3NC3=C2C(=O)CC(C)(C)C3)c1 (stereo not drawn)	.	.	22.7	.	.	.	.
CC(C)(C)c1ccc(C(=O)NCCc2ccccc2)cc1	.	.	21.4	.	.	53.1	42.9
CCOc1ccc(/C=N/NC(=O)c2ccccc2NC(=O)c2ccc(OC)cc2)cc1	.	.	19	.	.	.	.
COc1ccc(S(=O)(=O)N2CCN(C(=S)Nc3ccc(S(N)(=O)=O)cc3)CC2)cc1	.	.	.	.	.	/	/
O=C(O)c1ccc(COc2ccc3ccccc3c2)o1	81.3	.	67.4	88.8	54.9	74.8	30.4
Fc1ccc(F)c(C2=NNC(=Nc3ccccc3F)SC2)c1	.	.	.	.	.	/	/
CCN(CCO)c1ccc(N=Nc2cc(C)[nH]n2)cc1	.	.	57.5	.	.	76.4	67.7
Cc1cc(C)n(CC(O)Cn2c3ccccc3c3ccccc32)n1 (stereo not drawn)	.	.	.	.	.	/	/
COc1ccc(C/C(O)=C(\C#N)c2nc3ccccc3[nH]2)cc1OC	.	.	.	.	.	/	/
CC1(C)C(C=C(Cl)Cl)C1C(=O)N(Cc1cccc(Cl)c1)C1CCS(=O)(=O)C1 (stereo not drawn)	.	.	16.9	.	.	.	.
CCOC(=O)/C(C#N)=C/c1cc(C)n(-c2ccccc2)c1C	.	.	54.3	.	.	65.3	64.5
O=C(Cc1ccccc1)NNc1ccc2ccccc2c1	.	.	39	.	.	.	.
COc1ccc(NC(=O)Nc2ccc(F)c(F)c2)c(OC)c1	.	.	.	.	.	/	/
O=C(CN1C(=O)CCC1=O)NNc1ccc2ccccc2c1	.	.	26	.	.	.	.
O=C(NCCc1ccccc1)c1ccc([N+](=O)[O-])cc1	.	.	23.4	.	.	34.2	29.9
